Experimental findings from PubChem BioAssay (Tox21) are described below.

Structures are written as SMILES. Values without a mark were called inactive. Inconclusive results are not listed. The source made the active and inactive calls. Unless noted, calls come from the whole dose curve; as a rule, active = well fitted curve in the direction sought with a large enough effect in the repeat runs; inconclusive = weak or mixed curves; inactive = no such curve, though single readings can be large; an effect the other way counts as inactive or inconclusive.

The nature of assay [1]: qHTS assay for small molecule agonists of the p53 signaling pathway (AID 651631; calls by dose curve; note: nearly all actives have a fitted effect of over 15% in size). The essentials:
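Stably transfected HCT-116 cells (beta-lactamase behind p53 response elements) get compounds after a 5 h settling period; 16 h later at 37 °C, FRET substrate is loaded and fluorescence read after 2 h.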
On the technique in general: In qHTS, concentration-response curves come from the screen itself.

Assay [2] is described as follows: qHTS assay for small molecules that induce genotoxicity in human embryonic kidney cells expressing luciferase-tagged ATAD5 (AID 651632). Note: nearly all actives have a fitted effect of over 15% in size. The method, boiled down: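 Reporter cells (HEK293T) express luciferase-tagged ATAD5, a protein that accumulates after DNA damage. Treat 16 hr at 37C/5% CO2, add Amplite, wait 30 min at RT, and read luminescence.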
The nature of assay [3]: qHTS assay for small molecule agonists of the p53 signaling pathway - cell viability (AID 651633; calls by dose curve;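 note: p53RE-bla HCT reporter cells with a stable beta-lactamase p53 reporter; series mostly up to about 83 µM; nearly all actives have a fitted effect of over 30% in size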). The essentials:
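p53RE-bla cells were treated with compound for 16 hours at 37 C. Cytotoxicity was then measured as CellTiter-Glo luminescence after 30 min at room temperature.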

Assay [4] is described as follows: qHTS assay for small molecules that induce genotoxicity in human embryonic kidney cells expressing luciferase-tagged ATAD5 - cell viability (AID 651634; calls by dose curve; note: nearly all actives have a fitted effect of over 25% in size; note: potency is the fitted concentration of half-maximal effect). The method, boiled down: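 Seeding of 2,000 HEK293T ATAD5-luciferase cells per well preceded pin-tool compound transfer. Plates sat 15.5 hr at 37C under 5% CO2, then fluorescence was read after 30 min with CellTiter-Fluor.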

A short description of assay [5]: qHTS assay for small molecule disruptors of the mitochondrial membrane potential - cell viability (AID 720634; calls by dose curve;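 note: human HepG2 liver cancer cells; series mostly up to about 83 µM; nearly all actives have a fitted effect of over 20% in size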). The essentials:
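Measuring cytotoxicity alongside mitochondrial potential, the screen quantified ATP by luminescence in HepG2 cells after 1 hr compound incubation and a 30 min room-temperature CellTiter-Glo step.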

A short description of assay [6]: qHTS assay for small molecule disruptors of the mitochondrial membrane potential (AID 720635). Note: potency is the fitted concentration of half-maximal effect. The essentials:
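HepG2 cells exposed to compound 1 hr at 37C, then Mito-MPS dye 30 min. Ratio read of aggregate (540/590 nm) versus monomer (490/535 nm) fluorescence.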

A short description of assay [7]: qHTS assay to test for compound auto fluorescence at 590 nm (red) in HepG2 cells (AID 720674). The method, boiled down: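 Seeding: 2,000 HepG2 cells/well, MEM/10% FBS, overnight 37 C. Dosing: compound vs DMSO. Incubation: 1 hr, 37 C, 5% CO2. Read: fluorescence 540 ex/590 em, Rose Bengal sodium as red reference.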
A short description of assay [8]: qHTS assay to test for compound auto fluorescence at 535 nm (green) in HepG2 cells (AID 720675).
Assay [9] can be described thus: qHTS assay to test for compound auto fluorescence at 460 nm (blue) in HEK293 cells (AID 720678). The essentials:
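Blue-channel (Ex/Em 405/460 nm) intensity measured in HEK293 cultures after overnight compound exposure at 37C; signal expressed relative to triamterene. Cells plated 2,000 per well in 10% dialyzed FBS medium and allowed 4-5 hr to attach.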

The nature of assay [10]: qHTS assay to test for compound auto fluorescence at 590 nm (red) in HEK293 cells (AID 720679). The method, boiled down:
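Red-channel autofluorescence (Ex/Em 540/590 nm; Rose Bengal sodium reference) was measured after overnight 37C, 5% CO2 exposure of attached HEK293 cells, 2,000 per well in medium with 10% dialyzed FBS.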
% is set by controls: 0 for no effect and ±100 for the full control effect.

On to `O=C1O[C@@H]2[C@@H](O)[C@H](O)O[C@@H]2[C@H]1O`, for which the compound was classed as inactive in assay [1], in [3], in assay [5], in assay [7], in [8] and in [9]. In addition, the outcome in assay [10] was inactive. Also, the Potency entry in assay [2], in assay [4] and in assay [6] was “inactive” in each case.
`NCCS`: the compound was called inactive in assay [1], in assay [3], in assay [5], in assay [7], in [8] and in [9]. Besides, in [10], the compound was called inactive. Also, the Potency entry in assay [2], in assay [4] and in [6] was “inactive” each time.
Consider `CCN1CCc2nc(N)oc2CC1`, for which the outcome in assay [1], in assay [3], in [5], in assay [7], in [8] and in [9] was inactive. Further, the compound was classed as inactive in assay [10]. Also, the Potency result in assay [2], in assay [4] and in assay [6] was “inactive” throughout.
With `CC(C)C[C@H](NC(=O)CNC(=O)[C@H](Cc1ccc(O)cc1)NC(=O)[C@H](CO)NC(=O)[C@H](Cc1c[nH]c2ccccc12)NC(=O)[C@H](Cc1cnc[nH]1)NC(=O)[C@@H]1CCC(=O)N1)C(=O)N[C@@H](CCCN=C(N)N)C(=O)N1CCC[C@H]1C(=O)NCC(N)=O` (stereo in doubt), the compound was called inactive in assay [1], in [3], in assay [5], in assay [7], in [8] and in [9]. For the same compound, in [10], the result was inactive. Besides, the Potency entry in [2], in [4] and in assay [6] was “inactive” in each case.
Consider `CC(C)NCC(O)COc1ccc(COCCOC(C)C)cc1` (stereo unspecified), for which the call in assay [1], in assay [3], in [5], in [7], in assay [8] and in assay [9] was inactive. Further, in assay [10], the outcome was inactive. The Potency entry in assay [2], in [4] and in assay [6] was “inactive” each time.
For the compound `O=C1CCCC(=O)O1`, the compound was called inactive in [1], in assay [3], in assay [5], in assay [7], in [8] and in [9]. Further, in assay [10], the result was inactive. In addition, the Potency result in assay [2], in assay [4] and in assay [6] was “inactive” in each case.
Take `Cc1ccsc1/C=C/C1=NCCCN1C`: the result in [1], in assay [3] and in assay [5] was inactive. Further, the Potency entry in assay [2], in [4] and in assay [6] was “inactive” each time. Moreover, in assay [7], the fluorescence, relative to Rose Bengal was 0.162% [at 18.6 µM]. Moreover, the fluorescence, % of fluorescein control in [8] is 0.0988% [at 18.6 µM]. In addition, the fluorescence, % of triamterene in assay [9] is -0.421% [at 18.6 µM]. Besides, the fluorescence, % of fluorescent control in assay [10] is -1.08% [at 18.6 µM].
On to `CC(C)CCCC(C)(C)O`, for which the compound was called inactive in [1], in [3], in [5], in assay [7], in assay [8] and in assay [9]. For the same compound, the call in [10] was inactive. The Potency result in [2], in assay [4] and in [6] was “inactive” each time.
In the case of `Cc1cc(NC(=O)C2=C(O)c3ccccc3S(=O)(=O)N2C)no1`, the call in assay [1], in [3], in assay [5], in [7], in [8] and in [9] was inactive. Further, the compound was called inactive in [10]. Also, the Potency entry in assay [2] and in assay [4] was “inactive” each time. Further, in assay [6], the Potency was 2.66 µM (active).
For the compound `CC(C)(C)c1n[nH]c(=S)n(N)c1=O`, the compound was called inactive in [1], in [3], in assay [5], in [7], in assay [8] and in [9]. Besides, the compound was called inactive in assay [10]. In addition, the Potency entry in [2], in assay [4] and in assay [6] was “inactive” each time.
For the compound `COc1ccc(C2CNC(=O)C2)cc1OC1CCCC1` (stereo unspecified), the compound was classed as inactive in assay [1], in [3] and in assay [5]. In addition, the Potency entry in assay [2], in [4] and in assay [6] was “inactive” each time. Further, in [7], the fluorescence, relative to Rose Bengal was -0.195% [at 18.6 µM]. The fluorescence, % of fluorescein control in [8] was 0.104% [at 18.6 µM]. Moreover, the fluorescence, % of triamterene in [9] is 0.004% [at 18.6 µM]. In assay [10], the fluorescence, % of fluorescent control is -0.255% [at 18.6 µM].
For the compound `O=C(OCc1ccccc1)C(=O)OCc1ccccc1`, the compound was classed as inactive in [1], in assay [3], in assay [5], in assay [7], in assay [8] and in [9]. Moreover, the result in assay [10] was inactive. Besides, the Potency result in assay [2], in assay [4] and in assay [6] was “inactive” each time.
Turning to `CC(=O)/C=C/C1C(C)=CCC(C)C1(C)C` (stereo unspecified), the outcome in assay [1], in assay [3], in assay [5], in [7], in assay [8] and in [9] was inactive. Besides, the outcome in assay [10] was inactive. Also, the Potency result in assay [2], in [4] and in [6] was “inactive” throughout.
Regarding `Nc1ccc([N+](=O)[O-])c(N)c1`, the compound was called inactive in assay [1], in [3], in assay [5], in assay [7], in assay [8] and in assay [9]. The call in assay [10] was inactive. Also, in [2], the Potency result is “inactive”. The Potency in assay [4] is 47.3 µM (active).
On to `O=C1c2ccccc2C(=O)C1c1ccccc1`, for which the outcome in assay [1], in assay [3] and in assay [5] was inactive. Besides, the Potency result in assay [2] and in [4] was “inactive” in each case. The fluorescence, relative to Rose Bengal in assay [7] is 0.709% [at 18.6 µM]. For the same compound, the fluorescence, % of fluorescein control in [8] is 0.0928% [at 18.6 µM]. For the same compound, the fluorescence, % of triamterene in assay [9] is -0.166% [at 18.6 µM]. In addition, in assay [10], the fluorescence, % of fluorescent control was 0.0127% [at 18.6 µM].
`CCCOC(=O)C(C)O` (stereo unspecified): the call in [1], in assay [3], in [5], in assay [7], in assay [8] and in assay [9] was inactive. For the same compound, the compound was called inactive in [10]. The Potency result in assay [2] and in assay [4] was “inactive” each time.
In the case of `CCOCCOCCOCC`, the call in [1], in [3], in assay [5], in assay [7], in [8] and in [9] was inactive. Further, in assay [10], the result was inactive. For the same compound, the Potency entry in assay [2] and in assay [4] was “inactive” throughout.
Take `COC(=O)C1CC(=O)C(C(=O)OC)CC1=O` (stereo unspecified): the activation is -2.34% [at 8.3 µM] in assay [1] and 2.21% [at 8.08 µM] in assay [2]. The activity change, negative = cytotoxicity in assay [3] was 20.9% [at 8.08 µM]; in assay [5], 10.5% [at 8.08 µM]. In assay [4], the activity, negative = cytotoxicity was 31.1% [at 8.08 µM]. For the same compound, the fluorescence, relative to Rose Bengal in assay [7] was 0.406% [at 3.72 µM]. In addition, the fluorescence, % of fluorescein control in [8] was 0.0015% [at 3.72 µM]. For the same compound, the fluorescence, % of triamterene in [9] was 1.94% [at 3.72 µM]. Moreover, the fluorescence, % of fluorescent control in assay [10] is 0.169% [at 3.72 µM].
Consider `COCCOC(=O)C1=C(C)NC(C)=C(C(=O)OC(C)C)C1c1cccc([N+](=O)[O-])c1` (stereo unspecified), for which the outcome in [1], in [3], in [5], in assay [7], in assay [8] and in assay [9] was inactive. In assay [10], the call was inactive. Also, the Potency result in assay [2] and in assay [4] was “inactive” each time.
Consider `C[C@H](N)[C@H](O)c1cccc(O)c1`, for which the outcome in [1], in assay [3] and in [5] was inactive. For the same compound, the Potency result in assay [2] and in [4] was “inactive” throughout. The fluorescence, relative to Rose Bengal in assay [7] is 0.285% [at 18.6 µM]. In [8], the fluorescence, % of fluorescein control was 0.0051% [at 18.6 µM]. In assay [9], the fluorescence, % of triamterene is 2.14% [at 18.6 µM]. Further, in [10], the fluorescence, % of fluorescent control is -0.0013% [at 18.6 µM].
Turning to `BrCCCCCBr`, the outcome in assay [1], in [3], in [5], in assay [7], in assay [8] and in assay [9] was inactive. Besides, in assay [10], the call was inactive. In addition, the Potency entry in assay [2] and in assay [4] was “inactive” in each case.
Regarding `CC(C(=O)O)c1ccc2c(c1)CC(=O)c1ccccc1S2` (stereo unspecified), the call in assay [1], in assay [3], in assay [5], in assay [7], in assay [8] and in assay [9] was inactive. The outcome in [10] was inactive. Besides, the Potency entry in assay [2], in assay [4] and in assay [6] was “inactive” in each case.
Regarding `CCCCCCCCC(=O)Cl`, the outcome in assay [1], in assay [3], in assay [5], in [7], in assay [8] and in assay [9] was inactive. In [10], the outcome was inactive. In addition, the Potency entry in [2] and in assay [4] was “inactive” each time.
